HTT ATP protect – protects HTT-Q103 PC12 cells, measured by ATP | PC12 HTT-Q103 induced, cytoprotection, ATP luminescence, 40 h | Potency, µM (series often up to 56.4 µM), actives largely listed as activators | 0.14% of 230,000 active | AID 1471; also: nearly all actives have a fitted effect of over 45% in size
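Rat PC12, Q103 Htt exon1-GFP fusion, ecdysone promoter; tebufenozide inducer 100 nM final; compound titration; qHTS, 1500 cells/well; ATPlite luminescent read.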
ERK EGF inh – EGF-driven ERK pathway inhibition | HEK293-V1b, EGF-stimulated phospho-ERK AlphaScreen | Potency, µM (titrated, usually from 11.5 µM), usual class: inhibitors | 0.41% of 130,000 active | AID 1454; also: nearly all actives have a fitted effect of over 55% in size
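In this qHTS, HEK293 cells with stable type-1 vasopressin (V1b) receptor were exposed to compound at 37C for 30 min, stimulated 5 min with EGF at 25 nM, lysed, and probed for phospho-ERK by AlphaScreen.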
HttQ103 aggreg – inhibitors of mutant huntingtin aggregate formation in PC12 cells. PC12 HttQ103-GFP aggregates, Acumen cytometry, 40 h. Potency, µM (titrated, usually from 46.1 µM), most hits filed as inhibitors. 1.1% of 220,000 active; also: nearly all actives have a fitted effect of over 60% in size
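Multiplexed with ATP-based cell death, this channel scores GFP aggregates in PC12 cells expressing inducible HTTex1-Q103-GFP. Induction used 100 nM tebufenozide; compounds were tested in concentration series.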
A number is an active result; – = inactive; ? = inconclusive; · = no result shown; [ ] = another dose, or the depositor's remark. Sampled rows, rich in hits. Any-hit rate of the full collection: about 1.4%. Calls follow the shape of the dose curve; as a rule, active = well fitted curve in the direction sought with a large enough effect; inconclusive = small, poorly fitted or top-dose-only effect, or another doubt; inactive = no such curve, though single readings can be large; an effect the other way counts as inactive or inconclusive.

SMILES | HTT ATP protect | ERK EGF inh | HttQ103 aggreg
CN(C)S(=O)(=O)N(CC(=O)Nc1ccc2ccccc2c1)c1ccccc1 | 5.6µM | – | ?
CC(C(=O)O)c1ccc2c(c1)[nH]c1ccc(Cl)cc12 (configuration not stated) | 0.35µM | – | –
Cc1ccc(Nc2c(-c3ccccn3)nc3cc(C)ccn23)cc1 | – | – | 7.94µM
O=C(c1ccncc1)N1CCC[C@@]2(CCN(c3cccc(-c4ccccc4)c3)C2)C1 | – | – | ·
O=C(CON=C1c2ccccc2-c2ccccc21)NC12CC3CC(CC(C3)C1)C2 | –[10 µM] | – | 11µM
O=C(c1cnccn1)N1CCC[C@@]2(CCN(C(c3ccccc3)c3ccccc3)C2)C1 | – | – | ·
CCN1C(=C(C#N)C#N)C=Cc2cc(C)ccc21 | – | – | –
COc1ccc(-c2c[n+](CC(=O)OC3CC(C)CCC3C(C)C)c3n2CCC3)cc1 (configuration not stated) | –[10 µM] | · | 10µM
CCCCCCCCSc1nnc(CSc2nc3nc(C)cc(C)n3n2)o1 | – | · | 22µM
C[C@@H]1CC[C@H]2C(=O)NC[C@@H](O)CN2[C@@H]1c1ccc(Br)cc1 | –[10 µM] | · | ·
COc1ccccc1CNc1ncncc1-c1ccc(N(C)C)cc1 | – | 20µM | ·
CC12C=CC(=O)C=C1CCC1C2=CCC2(C)C1CC[C@@H]2C(=O)CN1CCN(c2cc(N3CCCC3)nc(N3CCCC3)n2)CC1 (some centres not stated) | – | · | ·
CN(CC(=O)Nc1ccc(C#N)cc1)Cc1ccc(Cl)cc1 | –[10 µM] | · | –
N[C@@H](COP(=O)(O)O)C(=O)O | – | – | ·
COc1c(/C=N/Nc2ccc([N+](=O)[O-])cc2[N+](=O)[O-])c(C)nn1-c1ccccc1 | – | · | –
CCc1cccc2nc3c(c([Si](C)(C)C)c12)Cn1c-3cccc1=O | – | – | ·
CCCCN(CC)S(=O)(=O)c1ccc(C(=O)Nc2nnc(CSC)o2)cc1 | – | · | 10µM
CC(=O)c1cc2c(cc1O)OC(C)(C)C=C2 | – | – | ·
Cc1sc2nc(C3CC3)nc(SCC(=O)N3CCc4ccccc4C3)c2c1C | –[10 µM] | · | 7.1µM
O=C(N/N=C/c1c[nH]c2ccccc12)c1cccc([N+](=O)[O-])c1 | –[10 µM] | – | –
COc1ccc([C@@H]2C[C@H]3CN(c4ccccc4)C(=O)[C@]34CCCN24)c(OC)c1OC | –[10 µM] | – | –[9.22 µM]
CCc1cccc(Nc2cc(C)nc3nc(C)nn23)c1 | –[10 µM] | – | 35µM
O=C(O)C1(C(=O)O)CCC1.[NH2-].[NH2-].[Pt+2] | – | · | –
CC1(C)COCN1S(=O)(=O)c1ccc(C(=O)Nc2nnc(-c3ccc(Cl)s3)o2)cc1 | –[10 µM] | – | –
COc1cccc(Cn2c(=O)c(-c3cccs3)nc3cnc(N4CCOCC4)nc32)c1 | – | · | ·
SMILES | HTT ATP protect | ERK EGF inh | HttQ103 aggreg
CC(C)(S)[C@H](N)C(=O)O | –[10 µM] | – | ·
N#CCCn1c(=O)c(-c2cccs2)nc2cnc(OCc3ccccc3)nc21 | – | – | ·
Cc1cc(=O)[nH]c2ccc(Cl)cc12 | – | · | –
COc1ccc(C(=O)N2CCC3(CC2)CN(c2ncccn2)C3)cc1 | – | – | ·
Cc1onc(-c2ccccc2)c1C(=O)N/N=C/c1cccc(O)c1 | · | – | –
CCC(=O)N1CCN(c2ccc(NC(=O)c3ccc([N+](=O)[O-])o3)cc2Cl)CC1 | 0.63µM | – | 20µM
COC(=O)N[C@@H](/C=C/c1ccccc1)[C@@H](C)[N+](=O)[O-] | ? | – | ·
Cc1cccc(C)c1Nc1ncnc(N)c1[N+](=O)[O-] | –[10 µM] | – | –
COc1ccccc1-c1cncnc1NCCN1CCOCC1 | – | – | ·
O=C(c1ccncc1)N1CCC2(CCCN(c3cccc(-c4ccccc4)c3)C2)CC1 | – | – | ·
CCCOc1cc(C)c(S(=O)(=O)N2CCOCC2)cc1C | –[10 µM] | – | –
CCN1CCN(c2ccc(NC(=O)c3ccc(F)cc3)cc2Cl)CC1 | – | – | –
COCC(=O)N1CCC2(CCCN(Cc3ccccc3OC)C2)CC1 | – | – | ·
Cc1ccc(-n2[nH]c(C)c(/C=N/NC(=O)c3ccc([N+](=O)[O-])cc3)c2=O)c(C)c1 | – | – | 13µM
N#Cc1ccc(NC(=O)Nc2ccc(Cl)cc2)cc1 | –[10 µM] | · | 25µM
O=C(Nc1nc(-c2ccccn2)cs1)c1ccc(Br)s1 | – | · | 1.3µM
N[C@H](CS(=O)O)C(=O)O | –[1.9 µM] | · | ·
O=S(=O)(c1ccccc1)N1CCC(n2nnc3cc(F)ccc32)CC1 | – | · | –
O=C(CSc1ccccc1)N1CCN(C(=O)c2ccco2)CC1 | – | – | –
OC(CNCCc1ccc(C(F)(F)F)cc1)COc1cccc2ccccc12 (configuration not stated) | –[10 µM] | ? | ?
CCN(CC)CCCCC1CCN(CC(=O)N2c3ccccc3C(=O)Nc3cccnc32)CC1 | – | – | ·
O=C(Nc1ccc(N2CCN(C(=O)c3ccccc3)CC2)c(Cl)c1)c1ccco1 | – | · | 22µM
COC(=O)[C@@]1(Cc2ccccc2)[C@H]2c3cc(C(=O)N(C)C)n(Cc4cc(F)c(F)c(F)c4)c3C[C@H]2CN1C(=O)c1ccccc1 | – | – | ·
O=C(O)CCc1nc(-c2ccccc2-n2cccc2)no1 | –[10 µM] | · | ·
O=C(c1cc2cc([N+](=O)[O-])ccc2oc1=O)N1CCN(c2ncccn2)CC1 | ? | · | 0.71µM
SMILES | HTT ATP protect | ERK EGF inh | HttQ103 aggreg
N[C@@H](Cc1cccnn1)C(=O)O | –[10 µM] | · | ·
O=C(COC(=O)C(O)c1ccccc1)NC12CC3CC(CC(C3)C1)C2 (configuration not stated) | –[10 µM] | · | –
COC(=O)[C@@]1(C)C=C[C@@H](Cc2ccccc2)N1C(=O)c1ccccc1 | – | – | ·
O=C1CCC(=O)N1CCSC(=S)N1CCSCC1 | –[10 µM] | – | –[9.22 µM]
CNc1ccccc1C(=O)N1CCc2c([nH]c3ccccc23)C1=O | · | – | ·
NS(=O)(=O)c1ccc(NC(=S)N2CCN(c3ccc(Cl)c(Cl)c3)CC2)cc1 | · | – | –
CC(=O)Oc1ccc2c(c1)CCC1C2CC[C@@]2(C)C1CC(OC(C)=O)C2OC(C)=O (some centres not stated) | · | – | ·
CN(C)S(=O)(=O)N(CC(=O)Nc1ccc(F)c(F)c1)c1ccccc1 | – | · | ?
CCN1CCS/C1=C\C=C\C1=[N+](CC)CCS1 | – | – | 1.1µM
COc1ccc(NS(=O)(=O)c2ccc3c(c2)Cc2ccccc2-3)cn1 | – | · | 11µM
O=C(NNc1nc2ccc(F)cc2s1)c1cccc(F)c1 | · | – | 13µM
N#Cc1cccc(NC(=O)N2CCCC3(CCN(C(=O)c4cc(C(F)(F)F)cc(C(F)(F)F)c4)CC3)C2)c1 | – | – | ·
CCN(CC)CCOc1ccc(-c2nc3cc(Cl)ccc3s2)cc1 | – | · | ?
CCCCN(CC)S(=O)(=O)c1ccc(C(=O)Nc2nnc(COC)o2)cc1 | – | · | ?
CCCCCc1c(C)nc(NCc2ccccc2)[nH]c1=O | –[0.074 µM] | · | 32µM
